# Experimental data taken from PubChem BioAssay (NCATS).
# Values without a mark were called inactive. Results filed as inconclusive are left out. Activity calls are given as the source filed them. The call rests on the fitted dose curve; in most records, active means well fitted curve in the direction sought with a large enough effect; inconclusive means small, poorly fitted or top-dose-only effect, or another doubt; inactive means no such curve, though single readings can be large; an effect the other way counts as inactive or inconclusive.
# How the values were obtained:
# [1] = Primary fluorescence-based thiol-reactive (MSTI) qHTS assay for identification of artifact compounds. (AID 1845221);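 further: thiol-reactive compounds lower the probe fluorescence signal; nearly all actives have a fitted effect of over 65% in size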
# Summary of the method: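 In PBS pH 7.4 with 2% DMSO, each compound met 4 uM MSTI for one hour at ambient temperature, shielded from light, before fluorescence detection.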
# [2] = tested on: Nanoluciferase (engineered Oplophorus gracilirostris luciferase); experiment: Primary Nanoluciferase (NLuc) qHTS assay for identification of artifact compounds. (AID 1845222);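 further: 0% = DMSO and -100% = no enzyme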
# Summary of the method: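 Diluted conditioned medium from NLuc-expressing S16 cells treated with compounds for 15 min at room temperature, then Nano-Glo substrate added; luminescence read after 5 min. Percent inhibition versus no-enzyme and DMSO controls fitted to 4-parameter Hill equation.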
# [3] = Primary redox qHTS assay for identification of artifact compounds. (AID 1845223)
# Summary of the method: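 Amplex Red (25 uM) and HRP (250 mU/mL) in HBSS, with compounds for 15 min, then 250 uM DTT for 30 min, room temperature, dark. Fluorescence 525/598 nm read; normalized to DMSO and 10 uM DA3003; Hill fit.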
# [4] = Quantitative High-Throughput drug screen in 47 multiple myeloma cell lines against the NCATS MIPE library collection: FR4_PLB cell viability assay (AID 1918924; further: nearly all actives have a fitted effect of over 35% in size; further: potency means the concentration at half of the fitted maximal effect)
# Summary of the method: (§1)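 Inhibition of cell viability is measured here. Each line was plated at 500 cells per well, treated with MIPE 4.0 drugs, kept 48 hours at 37C, then assayed for ATP content by CellTiter-Glo luminescence.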
# [5] = Quantitative High-Throughput drug screen in 47 multiple myeloma cell lines against the NCATS MIPE library collection: Delta47_JCRB cell viability assay (AID 1918925; further: potency means the concentration at half of the fitted maximal effect; nearly all actives have a fitted effect of over 45% in size)
# Summary of the method: (§2)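 Approved and investigational drugs from MIPE 4.0 were added by pin tool to 500 cells per well. After 48 hours at 37C, ATP-based CellTiter-Glo luminescence indicated remaining viability.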
# [6] = Quantitative High-Throughput drug screen in 47 multiple myeloma cell lines against the NCATS MIPE library collection: Karpas620_DSMZ cell viability assay (AID 1918959); further: nearly all actives have a fitted effect of over 30% in size; further: potency means the concentration at half of the fitted maximal effect
# Summary of the method: as §1
# [7] = Quantitative High-Throughput drug screen in 47 multiple myeloma cell lines against the NCATS MIPE library collection: INA6_PLB cell viability assay (AID 1918965; further: potency means the concentration at half of the fitted maximal effect; nearly all actives have a fitted effect of over 55% in size)
# Summary of the method: (§3)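 qHTS of the MIPE 4.0 collection: 500 myeloma cells/well, 48 h drug exposure at 37C in 5% CO2, then CellTiter-Glo for 5 min at room temperature before luminescence reading.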
# [8] = Quantitative High-Throughput drug screen in 47 multiple myeloma cell lines against the NCATS MIPE library collection: Karpas25_ECACC cell viability assay (AID 1918968; further: nearly all actives have a fitted effect of over 35% in size; further: potency means the concentration at half of the fitted maximal effect)
# Summary of the method: as §2
# [9] = Quantitative High-Throughput drug screen in 47 multiple myeloma cell lines against the NCATS MIPE library collection: EJM_DSMZ cell viability assay (AID 1918926; further: nearly all actives have a fitted effect of over 30% in size; further: potency means the concentration at half of the fitted maximal effect)
# Summary of the method: as §2
# [10] = Quantitative High-Throughput drug screen in 47 multiple myeloma cell lines against the NCATS MIPE library collection: AMO1_DSMZ cell viability assay (AID 1918927; further: potency means the concentration at half of the fitted maximal effect; nearly all actives have a fitted effect of over 30% in size)
# Summary of the method: as §2
# [11] = Quantitative High-Throughput drug screen in 47 multiple myeloma cell lines against the NCATS MIPE library collection: ARP1_JJKsccF8 cell viability assay (AID 1918928; further: potency means the concentration at half of the fitted maximal effect; nearly all actives have a fitted effect of over 40% in size)
# Summary of the method: (§4)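 Luminescence from CellTiter-Glo, taken after 5 min at room temperature, reports cellular ATP as viability. Cells (500 per well) had been treated 48 h at 37 °C with MIPE 4.0 compounds, scaled between DMSO and medium-only controls.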
# [12] = Quantitative High-Throughput drug screen in 47 multiple myeloma cell lines against the NCATS MIPE library collection: KMM1_JCRB cell viability assay (AID 1918960); further: nearly all actives have a fitted effect of over 30% in size; further: potency means the concentration at half of the fitted maximal effect;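 on viability (% of DMSO): 100% = DMSO-treated cells and 0% = medium-only wells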
# Summary of the method: as §4
# [13] = Quantitative High-Throughput drug screen in 47 multiple myeloma cell lines against the NCATS MIPE library collection: Karpas417_ECACC cell viability assay (AID 1918961); details: Karpas417 myeloma viability, CellTiter-Glo ATP luminescence, 48 h; viability (% of DMSO): at 45.8 µM (top of the series); further: potency means the concentration at half of the fitted maximal effect
# Summary of the method: as §3
# [14] = Quantitative High-Throughput drug screen in 47 multiple myeloma cell lines against the NCATS MIPE library collection: KHM11_PLB cell viability assay (AID 1918962); further: nearly all actives have a fitted effect of over 35% in size; further: potency means the concentration at half of the fitted maximal effect
# Summary of the method: as §1
# [15] = Quantitative High-Throughput drug screen in 47 multiple myeloma cell lines against the NCATS MIPE library collection: JIM3_ECACC cell viability assay (AID 1918963; further: nearly all actives have a fitted effect of over 35% in size; further: potency means the concentration at half of the fitted maximal effect)
# Summary of the method: as §1
# [16] = Quantitative High-Throughput drug screen in 47 multiple myeloma cell lines against the NCATS MIPE library collection: JIM1_ECACC cell viability assay (AID 1918964; further: potency means the concentration at half of the fitted maximal effect)
# Summary of the method: as §2
# [17] = Quantitative High-Throughput drug screen in 47 multiple myeloma cell lines against the NCATS MIPE library collection: JJN3_DSMZ cell viability assay (AID 1918966; further: potency means the concentration at half of the fitted maximal effect; nearly all actives have a fitted effect of over 50% in size)
# Summary of the method: as §2
# [18] = Quantitative High-Throughput drug screen in 47 multiple myeloma cell lines against the NCATS MIPE library collection: H1112_PLB cell viability assay (AID 1918967; further: nearly all actives have a fitted effect of over 30% in size; further: potency means the concentration at half of the fitted maximal effect)
# Summary of the method: as §2
# [19] = Quantitative High-Throughput drug screen in 47 multiple myeloma cell lines against the NCATS MIPE library collection: KMS27_JCRB cell viability assay (AID 1918970); details: KMS27 myeloma cells, CellTiter-Glo ATP viability, 48 h; viability (% of DMSO): at 45.8 µM (top of the series); further: nearly all actives have a fitted effect of over 30% in size; further: potency means the concentration at half of the fitted maximal effect
# Summary of the method: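 CellTiter-Glo luminescence after 48 h drug exposure at 37 °C; 500 cells/well, 1536-well format, pin-tool compound addition; DMSO = 100%, media-only = 0% viability.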
# [20] = Quantitative High-Throughput drug screen in 47 multiple myeloma cell lines against the NCATS MIPE library collection: ARD_JJKsccE7 cell viability assay (AID 1918929; further: potency means the concentration at half of the fitted maximal effect)
# Summary of the method: as §2
smiles,measurement,setting,value
CCC(=O)N1CCN(c2ccc(-n3c(=O)ccc4cnc5ccc(-c6cnc7ccccc7c6)cc5c43)cc2C(F)(F)F)CC1,"activity change, negative = thiol reactive",[1],-11% [at 11.5 µM]
same,"activity, negative = inhibition",[2],4.43% [at 11.6 µM]
same,redox activity (% of DA3003),[3],-10.4% [at 11.5 µM]
same,Potency,[4],0.0132 µM (active)
same,Potency,[5],0.0166 µM (active)
same,Potency,[6],0.0187 µM (active)
same,Potency,[7],0.0148 µM (active)
same,Potency,[8],0.0332 µM (active)
O=c1[nH]nc(OCCCc2ccc(Cl)cc2)c(NCc2cccnc2)c1Br,Potency,[1],inactive
same,Potency,[2],inactive
same,outcome,[3],inactive
same,Potency,[5],4.18 µM (active)
same,Potency,[9],18.7 µM (active)
same,Potency,[10],7.43 µM (active)
same,Potency,[11],18.7 µM (active)
same,Potency,[6],10.5 µM (active)
same,Potency,[12],18.7 µM (active)
same,Potency,[13],4.69 µM (active)
same,Potency,[14],2.96 µM (active)
same,Potency,[15],8.33 µM (active)
same,Potency,[16],8.33 µM (active)
same,Potency,[7],4.69 µM (active)
same,Potency,[17],20.9 µM (active)
same,Potency,[18],10.5 µM (active)
same,Potency,[8],6.62 µM (active)
same,Potency,[19],7.43 µM (active)
C[C@@H](N)c1ccc(C(=O)Nc2ccnc3[nH]ccc23)cc1,Potency,[1],inactive
same,Potency,[2],inactive
same,outcome,[3],inactive
same,Potency,[4],26.4 µM (active)
same,Potency,[10],23.5 µM (active)
same,Potency,[20],26.4 µM (active)
same,Potency,[14],20.9 µM (active)
same,Potency,[15],20.9 µM (active)
same,Potency,[16],13.2 µM (active)
same,Potency,[7],20.9 µM (active)
same,Potency,[17],20.9 µM (active)
same,Potency,[18],23.5 µM (active)
same,Potency,[19],18.7 µM (active)
NC(=O)c1noc([C@H](CCCC2CCCCC2)CC(=O)NO)n1,Potency,[1],inactive
same,Potency,[2],inactive
same,outcome,[3],inactive
same,Potency,[4],6.62 µM (active)
same,Potency,[9],14.8 µM (active)
same,Potency,[10],4.18 µM (active)
same,Potency,[11],14.8 µM (active)
same,Potency,[6],7.43 µM (active)
same,Potency,[15],23.5 µM (active)
same,Potency,[16],5.9 µM (active)
same,Potency,[7],14.8 µM (active)
same,Potency,[18],16.6 µM (active)
same,Potency,[8],14.8 µM (active)
same,Potency,[19],7.43 µM (active)
C[C@@H](NC(=O)c1ncnc(N)c1Cl)c1ncc(C(=O)Nc2cc(C(F)(F)F)c(Cl)cn2)s1,Potency,[1],inactive
same,Potency,[2],inactive
same,outcome,[3],inactive
same,Potency,[4],14.8 µM (active)
same,Potency,[9],inactive
same,Potency,[10],10.5 µM (active)
same,Potency,[6],26.4 µM (active)
same,Potency,[13],2.96 µM (active)
same,Potency,[14],5.26 µM (active)
same,Potency,[15],13.2 µM (active)
same,Potency,[17],18.7 µM (active)
same,Potency,[18],16.6 µM (active)
COc1cc2nccc(Oc3ccc(NC(=O)Nc4cc(C)on4)c(Cl)c3)c2cc1OC,Potency,[1],inactive
same,Potency,[2],inactive
same,outcome,[3],inactive
same,Potency,[5],18.7 µM (active)
same,Potency,[9],13.2 µM (active)
same,Potency,[10],4.18 µM (active)
same,Potency,[12],3.72 µM (active)
same,Potency,[7],23.5 µM (active)
same,Potency,[8],20.9 µM (active)
same,Potency,[19],inactive
Cc1ccccc1-n1c(Cn2nc(-c3cccc(O)c3)c3c(N)ncnc32)nc2cccc(C)c2c1=O,Potency,[1],inactive
same,Potency,[2],inactive
same,outcome,[3],inactive
same,Potency,[4],8.33 µM (active)
same,Potency,[5],2.96 µM (active)
same,Potency,[10],0.372 µM (active)
same,Potency,[11],3.32 µM (active)
same,Potency,[20],1.05 µM (active)
same,Potency,[6],0.833 µM (active)
same,Potency,[12],0.935 µM (active)
same,Potency,[13],4.18 µM (active)
same,Potency,[14],18.7 µM (active)
same,Potency,[15],3.72 µM (active)
same,Potency,[16],1.18 µM (active)
same,Potency,[7],1.05 µM (active)
same,Potency,[18],2.64 µM (active)
same,Potency,[8],2.64 µM (active)
same,Potency,[19],0.469 µM (active)
Cc1cnc(CNC(=O)c2c(=O)c3ccc(N4CCCN(C)CC4)nc3n3c2sc2ccccc23)cn1,"activity change, negative = thiol reactive",[1],18.4% [at 11.5 µM]
same,"activity, negative = inhibition",[2],4.41% [at 11.6 µM]
same,redox activity (% of DA3003),[3],-5.5% [at 11.5 µM]
same,Potency,[4],12.9 µM (active)
same,Potency,[5],0.457 µM (active)
same,Potency,[10],0.512 µM (active)
same,Potency,[11],9.11 µM (active)
same,Potency,[6],inactive
same,Potency,[14],inactive
same,Potency,[7],2.57 µM (active)
same,Potency,[8],inactive
same,Potency,[19],inactive
Cc1ccccc1C(=O)c1ccc(Nc2ccc(Br)cc2N)cc1Cl,Potency,[1],inactive
same,Potency,[2],inactive
same,outcome,[3],inactive
same,Potency,[4],6.62 µM (active)
same,Potency,[9],14.8 µM (active)
same,Potency,[10],0.833 µM (active)
same,Potency,[6],4.69 µM (active)
same,Potency,[7],18.7 µM (active)
same,Potency,[8],18.7 µM (active)
COc1ccc(-c2cc3nccn3c(Nc3ncccc3C(N)=O)n2)cc1OC,Potency,[1],inactive
same,Potency,[2],inactive
same,outcome,[3],inactive
same,Potency,[4],3.32 µM (active)
same,Potency,[5],0.833 µM (active)
same,Potency,[10],0.469 µM (active)
same,Potency,[11],4.69 µM (active)
same,Potency,[6],inactive
same,Potency,[13],0.166 µM (active)
same,Potency,[14],0.833 µM (active)
same,Potency,[15],1.05 µM (active)
same,Potency,[16],0.372 µM (active)
same,Potency,[7],0.187 µM (active)
same,Potency,[18],5.9 µM (active)
same,Potency,[8],1.48 µM (active)
Cc1cc2c(cc1C1(c3ccc(C(=O)O)cn3)CC1)C(C)(C)CCC2(C)C,Potency,[1],inactive
same,Potency,[2],inactive
same,outcome,[3],inactive
same,Potency,[4],inactive
same,Potency,[9],inactive
same,Potency,[10],5.26 µM (active)
same,Potency,[11],26.4 µM (active)
same,Potency,[6],inactive
same,Potency,[12],inactive
same,Potency,[15],0.332 µM (active)
same,Potency,[18],0.118 µM (active)
CCN(CCO)CCCOc1ccc2c(Nc3cc(CC(=O)Nc4cccc(F)c4)[nH]n3)ncnc2c1,Potency,[1],inactive
same,Potency,[2],inactive
same,outcome,[3],inactive
same,Potency,[4],inactive
same,Potency,[9],inactive
same,Potency,[10],0.187 µM (active)
same,Potency,[20],inactive
same,Potency,[6],inactive
same,Potency,[12],inactive
same,Potency,[13],0.469 µM (active)
same,Potency,[14],inactive
same,Potency,[15],inactive
same,Potency,[7],0.0743 µM (active)
same,Potency,[18],inactive
same,Potency,[8],inactive
same,Potency,[19],0.0083 µM (active)
CNC(=O)c1c(-c2ccc(F)cc2)oc2cc(N(CCO)S(C)(=O)=O)c(C3CC3)cc12,Potency,[1],inactive
same,Potency,[2],inactive
same,outcome,[3],inactive
same,Potency,[4],23.5 µM (active)
same,Potency,[8],20.9 µM (active)
